From PubChem
A selection: hits, their analogues and other compounds. The true share with any hit is near 2%.
VLA-4 inh – inhibition in a human VLA-4 binding assay; inhibition, % (about 7 µM as worked out from the volumes in the protocol); AID 2557; VLA-4 expressing cells, ligand binding flow cytometry; P13612; actives 0.2% (n = 330,000); in the data active means inhibition above about 50%
ABCB6 inh 2 – human ABCB6 transporter inhibition; K562-ABCB6 porphyrin accumulation, flow cytometry, 1 h; hits give low values; fluorescence ratio to DMSO, % at 10 µM; actives 0.19% (n = 360,000); AID 602162;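 active means fluorescence ratio to DMSO below 75%, the collection mean minus 3 SD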;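 further: signal is porphyrin accumulated inside mitochondria; 100% equals median channel fluorescence of DMSO control wells; lower ratio means ABCB6 inhibition with less porphyrin fluorescence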
Granule exo inh – lytic granule exocytosis inhibition; AID 651702; actives 0.66% (n = 360,000); inhibition, % at 10 µM; TALL-104 LAMP-1 surface exposure, flow cytometry; cells stimulated with thapsigargin and PMA;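 active means inhibition above about 55%, limit read from the data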
NR1D1 modulator – modulators of human Rev-erb alpha DNA binding | actives 0.79% (n = 370,000) | activity, % at 10 µM | Rev-erbα–FITC-DNA binding, fluorescence polarization, 90 min | AID 1259318 | P20393;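 active means activity above about 14%, limit read from the data; passing the limit was not always enough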;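 further: 0% = DMSO wells with 35 nM protein and 100% = DMSO wells with 750 nM protein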
PG9 Ab binder – small molecules binding HIV-1 gp120 antibody PG9; TR-FRET gp120-PG9 antibody binding; inhibition, % at 6.7 µM; actives 0.43% (n = 360,000); in the data active means inhibition above about 8.5%
PG9 binder conf – PG9 antibody binding, confirmed | inhibition, % at 6.7 µM | TR-FRET PG9 antibody binding, biochemical | AID 651571 | actives 90% (n = 1,500) | shares compounds with PG9 Ab binder; in the data active means inhibition above about 9%
PGV04 Ab binding – counter-screen for PG9 binders: binding control antibody PGV04; TR-FRET PGV04 antibody-gp120 binding, biochemical; inhibition, % at 6.7 µM; shares compounds with PG9 Ab binder; actives 95% (n = 1,500); in the data active means inhibition above about 9.5%
PG9 binder DR – small molecules binding HIV-1 gp120 antibody PG9 | shares compounds with PG9 Ab binder | TR-FRET PG9 antibody-gp120 binding inhibition | IC50, µM | 95 tested, under 10 active; in the data active means IC50 below about 10 µM
PGV04 binding DR – counter-screen for PG9 binders: binding to control antibody PGV04. shares compounds with PG9 Ab binder. TR-FRET binding to control antibody PGV04. IC50, µM. actives 20% (n = 95)
PG126 DR counter – counter-screen for PG9 binders: binding to control antibody PG126; AID 651939; IC50, µM; TR-FRET binding to antibody PG126, counterscreen; actives 20% (n = 95); shares compounds with PG9 Ab binder
NR1D1 mod conf – Rev-erb alpha (human) modulation, hit confirmation. AID 1259319. activation, % at 25 µM. actives 61% (n = 3,000). Rev-erb alpha FITC-DNA binding, fluorescence polarization, 90 min. shares compounds with NR1D1 modulator;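 active means activation at or above a set limit, or at least 3 SD above the negative control mean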;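 further: 0% = 35 nM protein with DMSO and 100% = 750 nM protein high control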
RORg counter – affects RORgamma DNA binding in a Rev-erb alpha counter-screen; actives 8% (n = 910); shares compounds with NR1D1 modulator; IC50, µM; purified RORgamma protein-FITC-DNA binding, fluorescence polarization;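 active means Compounds whose fitted half-maximal concentration for disrupting protein-DNA binding is below 10 micromolar; the record names Rev-erb in its text, so the target is in doubt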
* hit, by the source's call; i = inactive; x = not tested or not shown. Unless noted, no stated cut-off is given here; in the data, active means IC50 below about 9 µM; inactive means the rest.

SMILES	VLA-4 inh	ABCB6 inh 2	Granule exo inh	NR1D1 modulator	PG9 Ab binder	PG9 binder conf	PGV04 Ab binding	NR1D1 mod conf	others
O=C(Nc1ccccc1)Nc1nc2ncccn2c1-c1ccc(F)c(F)c1	x	x	x	9.5	x	x	x	x
Cc1ccc(C(=O)Nc2nc3ccc(S(C)(=O)=O)cc3s2)cc1C	2.9	91.0	12.8	25.6*	20.7*	32.2*	50.9*	21.3*
COC(=O)c1c(NC(=O)c2ccn(C)n2)sc2c1CCC2	-4.9	92.0	2.0	20.0*	9.0*	7.1	12.5*	-4.7
COC(=O)c1c(-c2ccc(F)cc2)csc1NC(=O)c1ccco1	-4.4	92.0	1.1	26.8*	11.6*	18.2*	25.4*	15.7
Cc1ccc(-n2c(SCC(=O)c3ccc(O)c(O)c3)nnc2-c2ccccc2)cc1	x	x	x	-24.6	x	x	x	x
CCCC1CCC2(CCCN2CCOC(=S)Nc2ccccc2Br)CC1 (configuration not stated)	x	x	x	-2.9	x	x	x	x
N#Cc1c(N)nc(N2CCCC2)c(C#N)c1-c1ccc(Cl)cc1	-0.9	101.0	-1.7	146.5*	25.2*	19.4*	28.3*	106.2*	RORg counter=>40
C[C@@H]1[C@@H](c2ccccc2)c2cc3ccccc3nc2C(=O)C[C@@H]1C(=O)N1CCCC1	x	x	x	5.3	x	x	x	x
C=CCN1C(=O)[C@H](CC(=O)N2CCSCC2)[C@@]2(C(=O)OCC)CCCC=C12	x	x	x	-5.5	x	x	x	x
O=C(CSc1nc(C2CC2)nc2ccccc12)Nc1ccccc1N1CCOCC1	4.4	101.0	-0.2	-6.6	-1.6	x	x	x
Cc1cc(NC(=O)COc2ccc3oc4ccccc4c3c2)no1	-2.4	90.0	-0.2	35.9*	22.6*	22.7*	31.9*	25.8*
Cc1nc(SCC(=O)Nc2ccc(F)cc2)c(C#N)c(C)c1CC(=O)c1ccc(Br)cc1	-2.1	94.0	-1.7	70.4*	8.7*	25.6*	34.7*	15.5
CCOC(=O)c1cc(C(=O)OCC)c2cc(Br)ccc2n1	10.6	98.0	2.6	39.8*	11.4*	12.1*	17.1*	37.7*	RORg counter=>40
Cc1ccccc1NC(=O)NNC(=O)c1ccc2ccccc2c1O	-4.5	101.0	-0.4	2.4	-2.4	x	x	x
O=C(N=c1ccn(-c2nc3ccccc3nc2NS(=O)(=O)c2ccc(Cl)cc2)cc1)c1ccccc1Cl	-12.8	x	x	x	x	x	x	x
CCOC(=O)N1CCC(NC(=O)c2ccc3c(c2)N(Cc2ccc(C)cc2)CCS3)CC1	7.1	96.0	-18.8	29.9*	22.5*	30.6*	43.7*	6.9
CCOc1ccc(N(CC(=O)Nc2c(C)n(C)n(-c3ccccc3)c2=O)S(=O)(=O)c2cc(OC)ccc2OC)cc1	x	x	x	-8.1	x	x	x	x
COc1ccccc1CC(=O)N1CCN(S(=O)(=O)c2ccccc2)CC1	-6.2	94.0	-4.9	0.9	0.9	x	x	x
COc1ccc(-c2ccc(C(=O)NCc3ccc(F)c(F)c3)c3occc23)c(C)c1	x	105.0	46.6	-3.3	0.2	x	x	x
O=C(CCNS(=O)(=O)c1ccc(Br)cc1)NC1CCCCC1	6.1	92.0	-2.2	-2.1	-0.7	x	x	x
CCOc1ccc(CC(=O)Nc2sc(Cc3ccccc3)cc2C(N)=O)cc1OCC	7.1	96.0	-1.6	69.2*	54.7*	14.5*	21.0*	43.5*	RORg counter=2.48*
COC(=O)c1sc(NC(=O)c2c(OC)cccc2OC)c(C#N)c1C	11.6	100.0	-0.7	26.5*	14.2*	19.9*	28.8*	28.9*
Fc1cccc2sc(Nc3nc4c(F)cccc4s3)nc12	-8.2	98.0	11.4	67.7*	22.8*	23.6*	37.6*	58.0*	RORg counter=>40
COC(=O)c1cc2c(c3c4ccccc4n(S(=O)(=O)c4ccc(C)cc4)c13)C(=O)N(Cc1ccccc1)C2	x	x	x	1.9	0.3	x	x	x
O=C(Cn1cnc2sc(-c3ccccc3)cc2c1=O)NCCc1ccccc1	8.3	87.0	-2.8	65.1*	9.1*	39.8*	60.0*	28.3*
SMILES	VLA-4 inh	ABCB6 inh 2	Granule exo inh	NR1D1 modulator	PG9 Ab binder	PG9 binder conf	PGV04 Ab binding	NR1D1 mod conf	others
CCOc1cc(CCNC(=O)c2cc3ccsc3n2C)ccc1OC	x	x	x	-0.6	x	x	x	x
COc1ccc2nc(SCC(=O)NCC3CCCO3)c(C#N)cc2c1 (configuration not stated)	9.6	91.0	-1.8	-1.8	-0.4	x	x	x
Cc1ccc(-c2nnc3n2N=C(c2ccc(-c4ccccc4)cc2)CS3)cc1	x	x	x	-12.7	x	x	x	x
Brc1cc(Br)c2ncnc(N3CCCCC3)c2c1	2.5	x	0.6	75.8*	38.4*	53.8*	62.6*	40.2*	RORg counter=2.84*
CC(=O)Nc1ccc(C(=O)CSc2cc(C)c3cccc(C)c3n2)cc1	1.3	91.0	2.4	37.5*	17.2*	22.8*	47.8*	30.1*
Cc1ccc(-c2nnc(SCc3ccccc3F)o2)cc1	-11.9	103.0	0.3	-3.6	0.4	x	x	x
CCOc1ccc2[nH]c(C)c(CN3CCN(CC)CC3)c(=O)c2c1	0.9	93.0	-4.1	-2.1	-3.0	x	x	x
Cc1ccc(NC(=O)Nc2nc3ccc(S(C)(=O)=O)cc3s2)cc1	x	100.0	-1.8	19.3*	33.8*	31.1*	41.8*	7.7
O=C(Cn1cnc2c(oc3nc4c(cc32)CCCC4)c1=O)Nc1cccc(Cl)c1	-0.5	110.0	15.3	57.1*	9.1*	25.6*	25.0*	17.0	PG9 binder DR=>67;PGV04 binding DR=i;PG126 DR counter=i
CCC(C)NC(=O)c1ccc2c(c1)N(Cc1ccccc1)C(=O)CS2 (configuration not stated)	9.8	102.0	0.2	3.6	0.0	x	x	x
Clc1ccc([C@H]2OC[C@@]3(CNCCN4CCOCC4)CS[C@H](c4ccc(Cl)cc4)N23)cc1	x	x	x	-1.9	x	x	x	x
Cc1cccc2cc(COC(=O)COc3ccccc3)c(=O)[nH]c12	-10.1	101.0	0.1	30.9*	26.2*	30.8*	41.3*	21.1*
